In PubChem BioAssay AID1347426 (Functional Genomics Laboratory (NCATS/FGL), 2020):
The campaign covered roughly 31,000 sequences. About 1,400 (4.5%) were called active. The entries come from a sample that favours actives as a whole. Values without a mark were called inactive.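 Rule for the calls: active = median seed-adjusted z-score above 1 or below -1; inactive = the rest.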

Assay: Novel Modifiers of Survival Motor Neuron (SMN) Protein: Gene Identification via Genome-wide siRNA Screen;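 note: luminescence tracks full-length SMN protein made from the SMN2 reporter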
Conditions: HEK293T SMN2-luciferase reporter, siRNA knockdown, 72 h; actives lie on both sides
Method in brief: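 Each of three siRNAs per gene is reverse-transfected (1 pmol) into reporter HEK293T cells whose luciferase output tracks SMN protein level. After 72 h culture, ONE-Glo luminescence is control-normalized, log10-transformed and MAD-standardized; Common Seed Analysis deprioritizes seed-driven hits.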

Sequence	median seed-adjusted z-score
GGAGACUUCUUACCCACCATT against PSMD4	1.46 (active)
CCCUGGCAGCUAGUAGGUUTT against BATF3	0.698
GGAACACGCAUGUCUGGAATT against NOS1	0.0195
GAGGAACAGGAAUAACAUUTT against GCG	-1.18 (active)
GCACAGACCUGGUGUGGAATT against NECAB2	-0.286
CAGAAUCAGCUGGAAGAAATT against BAIAP2	-0.0497
GUUCCUACGUGUACAACGATT against DNASE1L1	0.542
GUUGAGCCCUUGUAUAUUATT against UBE2C	0
GGGUAACCACUGACAUUCATT against SUPT5H	-4.02 (active)
GCUAAGAGCUUCGUGCUGATT against LGALS1	0.033
GCUACAUCUUUAUAAGGGATT against IL12RB2	0.368
GCCUCGAGCCUAUUCGUUATT against PCDHB4	0.00998
GCUGUGCGUUCUUCACAAATT against RAB17	0.473
CGGGCGAGUUUACUAUGUATT against ITCH	0.199
CAGAUGUGGUGAUGCGUGATT against DMBX1	-0.207
GGUUAAAGGUUAUGGUCCATT against PROSC	0.173
GCAUGAACUGAAACCCAAUTT against SMURF1	-1.4 (active)
CAUCAUUACGAUUAGCCUATT against ARFGAP3	0.00412
GGCUUUUUGCUACAGAUGATT against OSGEP	0.0178
GCAAGGCAAUGCAAACGAATT against DDX43	-0.452
CCACCAACGAAUACGUCUATT against PRKCSH	-0.0512
CCUGCAAGCUGUCAACUUUTT against PRKACA	-0.137
AGUGGGUGCUGAACCAUGATT against FES	0.402

Sequence	median seed-adjusted z-score
GGAGAGGGUUGACAAAGUATT against PCYT1A	0.0429
GGCUUGAGUUCAUUCAGAATT against PKN3	0.476
GCAACGUGAUCAAAGGUAUTT against GNA13	0
CCAUUAAUGAAUUAGUCUATT against TXN	-0.195
GGUGGUUGCUGUAUAUGGATT against KCTD9	1.31 (active)
CGGGUGCACUACUACAUCUTT against GBGT1	0.48
CAGCAUACAUGUUUAGUGATT against TRPC6	-0.527
GAGCAGUACAGAACAGGAATT against HAAO	0.214
GGUCCGGAAUGUGAACUUUTT against SERPINE2	0.0144
CCACGUUUUGAUCAACAAUTT against RDH11	-0.241
CCAGGUCCAUGGAAAGAAATT against NEIL2	-0.256
GGUUCGAGGUAAACCCUAATT against CTPS2	1.08 (active)
AGACACCUCCUAGGACUAUTT against MZF1	0.215
CGAAAAACCAUAGACUACATT against WDR33	3.27 (active)
CAAAAUACAGAGUUUCUUUTT against RILP	0.503
GAAACUCUCUUCAAGUCUATT against CKB	-0.236
GGAUCAUGCUAAAAGGAGATT against SNRPE	-2.77 (active)
GGAGGACAAUCAGCAAGGATT against SPOCK2	0.967
CGAAGUUUCCUAUAGAGGATT against PCDHGA10	0.0621
CGAUUAGGACUGACAAUAATT against IFT57	-1.1 (active)
UCGUUUUUACAGAUGUUAATT against SAP18	2.14 (active)
CCAUUUUAGCUCUAGAAGATT against GSTA4	-0.848
CUGUUAUUCUUCAUACCUATT against TAAR8	0.0792

Sequence	median seed-adjusted z-score
GGAUAUCACAGAAGGAUAUTT against ANXA4	-0.0932
CGAGUGUCUUCACUACAAATT against IL3RA	-0.951
CAUUGACCACUACAAGUAATT against ITFG1	-0.417
GGGUCAUCCGAGAUUCUCATT against DLG5	0.467
CGAGGUGACUGGUACAAGATT against NDUFV1	-0.653
CCAGUGCUCCCGAAACUGATT against KRTAP5-5	-1.07 (active)
CCAUUGAUCUGCACUACUATT against NUP85	0.948
GGUUAUCGACGACAGCAGATT against AGAP3	0.554
ACCCAACUCUUACUCUUAATT against RNF7	-1.18 (active)
GAAUAGAGGAUAUCCUUGATT against KYNU	0.00735
CAUUCCCUGUUGUAAUCAATT against MDH1	-0.154
CCUUCAAUCACCGACCUUATT against SYNJ2	0.0202
UCUUCACCGUGUGCCUAGATT against CRAT	-1.42 (active)
CUGUAGAUCUUUGUCAAAATT against DUS4L	0.525
AGUUCAUUCUGACAGAUGATT against VDR	-0.031
GGAGUAGAUUUUAGCAUAATT against TNKS2	0.0545
CUACUGUUCUUGACCACAATT against DHX15	1.36 (active)
CAUAGUCACAUGAUUAAUATT against POSTN	-0.45
CAACAUUCAUGGACGGGAATT against SLC2A7	-0.0337
GGAACUAGAUGUCAUGUAUTT against VILL	0.518
GAGUAGCAGGAAAAACGAATT against SNX13	0.253
CCCUGCUCCUCACUCAUUUTT against KRTAP5-5	-1.07 (active)
GGACAAAGACUGGUACGUUTT against HTT	-0.234
